HEK cytotox = HEK 293 cell cytotoxicity; AID 1345083; hit rate 6.6% among 94,000; Potency, µM (top dose mostly 115 µM), inactives show at the highest dose activity change, negative = cytotoxicity, actives largely listed as inhibitors; HEK 293 viability, ATP luminescence (CellTiter-Glo), 48-72 h; further: nearly all actives have a fitted effect of over 60% in size
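Read-out: CellTiter-Glo ATP luminescence. Cells: HEK 293, 250 cells/well. Exposure: 48 or 72 hr, 37 degree Celsius.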
hNpr1 antagonist = blocks ANP-stimulated signaling of human Npr1 receptor | P16066 | HEK293 hNpr1 GloSensor cGMP, ANP-stimulated luminescence | Potency, µM (series often up to 46.3 µM), without a hit: at the highest dose activity change, negative = inhibition, actives largely listed as inhibitors | hit rate 1.6% among 76,000 | AID 1347048; calls by dose curve; further: nearly all actives have a fitted effect of over 60% in size
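Compound pre-incubated 30 min at room temperature on GloSensor-loaded HEK293 cells stably carrying hNpr1 and the pGS-40F cGMP biosensor. Stimulation uses hNppA at 0.1 nM final; luminescence is taken at baseline and 20 min post-agonist.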
Luciferase inh = Photinus pyralis luciferase inhibition. P08659. purified P. pyralis luciferase, luminescence, biochemical. Potency, µM (titrated, usually from 115 µM), most hits filed as inhibitors. hit rate 2.5% among 76,000; further: nearly all actives have a fitted effect of over 65% in size
Target sequence (P08659 whole entry, looked up): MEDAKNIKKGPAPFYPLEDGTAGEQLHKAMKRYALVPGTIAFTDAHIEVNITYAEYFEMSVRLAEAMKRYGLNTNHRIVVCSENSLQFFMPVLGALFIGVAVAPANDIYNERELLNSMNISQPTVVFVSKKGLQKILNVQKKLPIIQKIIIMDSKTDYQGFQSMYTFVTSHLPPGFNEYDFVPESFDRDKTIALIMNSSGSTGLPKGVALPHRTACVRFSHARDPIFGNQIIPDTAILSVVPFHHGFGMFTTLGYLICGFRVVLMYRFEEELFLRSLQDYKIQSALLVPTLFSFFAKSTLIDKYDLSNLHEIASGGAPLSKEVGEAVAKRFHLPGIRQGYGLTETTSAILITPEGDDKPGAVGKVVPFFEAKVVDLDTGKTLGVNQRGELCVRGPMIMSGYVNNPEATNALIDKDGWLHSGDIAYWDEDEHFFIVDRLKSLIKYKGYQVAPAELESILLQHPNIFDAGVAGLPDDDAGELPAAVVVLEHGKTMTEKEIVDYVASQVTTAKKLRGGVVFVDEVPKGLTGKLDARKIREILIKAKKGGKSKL
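FLuc 10nM, D-luciferin 10uM, ATP 10uM, Mg acetate 10mM, Tris acetate pH 7.5, Tween/BSA; cpd qHTS; enzyme added last; CCD luminescence.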
3T3 cytotox = cytotoxic compounds in NIH 3T3 cells. NIH 3T3 viability, CellTiter-Glo ATP luminescence, 48-72 h. Potency, µM (doses to about 96.7 µM), without a hit: top-dose activity change, negative = cytotoxicity, hits mostly inhibitors. AID 1345082. hit rate 4.3% among 94,000; further: nearly all actives have a fitted effect of over 55% in size
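Cytotoxicity is measured as loss of cellular ATP: NIH 3T3 cells (400/well) are exposed to compound for 48 or 72 hr at 37 °C, then CellTiter-Glo luminescence is imaged after 10 min at room temperature.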
* hit, by the source's call; i = inactive; ? = inconclusive; / = no result shown; [ ] = remark or other dose. This is a sample that favours compounds with a hit; in the whole collection about 11% have one here. Unless noted, the call rests on the fitted dose curve; in most records, active means well fitted curve in the direction sought with a large enough effect; inconclusive means small, poorly fitted or top-dose-only effect, or another doubt; inactive means no such curve, though single readings can be large; an effect the other way counts as inactive or inconclusive. On the % scale 0 is the no-effect control and ±100 the full control effect; potency means the concentration at half of the fitted maximal effect.

SMILES	HEK cytotox	hNpr1 antagonist	Luciferase inh	3T3 cytotox
O=C(CN1C(=O)COc2ccc(C(=O)COc3ccccc3F)cc21)NC1CCCCC1	-18%	-1%	i	-10%
O=C(C1CCCN1C(=O)c1cccc(Cl)c1)N1CCC(c2nc3ccncc3[nH]2)CC1 (stereo unspecified)	-4%	/	/	-27%
CCc1cccc(OCC(=O)c2ccc3c(c2)N(CC(=O)N(C)Cc2ccccc2)C(=O)CO3)c1	?	13µM*	i	?
COc1ccc(-c2nc(C3CC(=O)N(Cc4ccccc4OC)C3)no2)c(C)c1 (stereo unspecified)	?	-2%	i	?
Cc1cc(=O)n(CC(=O)Nc2ccc(Cl)cc2)c(N2CCc3ccccc3C2)n1	?	-16%	i	?
O=C(NC1CCCCC1)c1c(-c2cccnc2)cc(=O)n2c1CCCC2	-32%	/	/	-24%
O=C(NC(C(=O)N1CCCC1)C1CCN(C(=O)c2ccccc2)CC1)c1ccc(F)cc1 (stereo unspecified)	-7%	-7%	i	-15%
COc1ccc2nc3n(c2c1)[C@@H](CNCc1ccccc1)COC3	?	?	i	?
CC(=O)NCCNC(=O)[C@@H]1Cc2cn(Cc3cc(C)on3)c3cccc(c23)[C@H](CC(C)C)N1	?	4%	i	-8%
COCc1ccc2c(c1)c(OC(C)(C)C(=O)Nc1ccccn1)nn2Cc1ccccc1	63µM*	-4%[70.6 µM]	i	?
O=C(c1ccoc1)N1CCCC(n2cc(-c3nc(-c4ccccc4)no3)nn2)C1 (stereo unspecified)	50µM*	?	?	?
Cn1nc(C(=O)NCC(=O)N2CCCCCCNC(=O)CC2c2ccccc2)c2ccccc21 (stereo unspecified)	-13%	-2%	i	-16%
COc1ccc(C(=O)N2CCC(Oc3cccc(F)c3)C2)cn1 (stereo unspecified)	-20%	/	/	?
c1ccc(CN2CCNc3cnc(Nc4ccc(N5CCOCC5)cc4)cc3C2)cc1	71µM*	?	?	40µM*
CN(C)C(=O)c1n[nH]c2c1CN(C(=O)c1ccc(F)cc1)CC2	1%	-1%	i	-6%
CN1Cc2ccc(NCc3ccccc3)nc2C(C)(C(=O)NC2CCC2)C1 (stereo unspecified)	?	2%[70.6 µM]	i	?
CCOCCNC(=O)C1CCCN1Cc1ccc(-c2cc(C)cc(C)c2)cc1 (stereo unspecified)	35µM*	/	/	?
C#CCNC(=O)c1cn2cc(-c3ccc(OC)cc3)sc2n1	-17%[172 µM]	/	/	-26%[138 µM]
CCNC(=O)O[C@@H]1CO[C@H]2[C@@H]1OC[C@@H]2NC(=O)Nc1ccc(C(C)C)cc1	-20%[172 µM]	2%[70.6 µM]	i	0%[174 µM]
CC(C)c1ccccc1OCC(=O)c1ccc2c(c1)N(CC(=O)N1CCCC1)C(=O)CO2	40µM*	-2%	i	-5%
Cc1ccc(C(=O)N2CCCC(c3nn(-c4ccccn4)c(=O)[nH]3)C2)cc1 (stereo unspecified)	4%	/	/	0%
Cc1nn(-c2ccccc2[N+](=O)[O-])c(C)c1[C@@H]1C=C[C@@H](NCc2ccc(C(C)C)cc2)C1	20µM*	?	i	?
Cn1nc(C(=O)NC2CCCc3c2[nH]c2ccccc32)c2ccccc2c1=O (stereo unspecified)	35µM*	-18%	i	?
COc1cc(F)ccc1-c1cnc2n[nH]c(-c3ccc4c(c3)OCO4)c2n1	?	-26%[70.6 µM]	i	25µM*
Fc1cccc(-c2cc(-c3cn[nH]c3)c3cncn3c2)c1	?	-13%[70.6 µM]	i	?
SMILES	HEK cytotox	hNpr1 antagonist	Luciferase inh	3T3 cytotox
O=C(c1ccc2c(c1)CC(=O)N2Cc1ccccc1)N1CCN(C2CCCCC2)CC1	?	-9%	i	?
CNC(=O)N1CCC(C2CCN(C(=O)CCCc3ccccc3)C2)CC1 (stereo unspecified)	0%	-21%	25µM*	-9%
Cn1ncc2c(C(=O)NCc3ccccc3)cc(-c3cccnc3)nc21	40µM*	/	/	?
CCN1CCC(CC(=O)N2CCCC3(C=Cc4ccccc4O3)CC2)CC1 (stereo unspecified)	?	6%	i	?
O=C1NCN(Cc2ccc(Cl)cc2)C12CCN(Cc1ccc(C(F)(F)F)cc1)CC2	40µM*	-21%	i	?
Cc1noc(-c2ccc(OC3CN(C(=O)NCc4ccccc4)C3)cc2)n1	?	?	i	?
COc1cccc(-c2ccc(NC(=O)C3CCCN(C(=O)CC(F)(F)F)C3)cc2)c1 (stereo unspecified)	?	16µM*	?	?
O=C(CCc1ccc(-c2ccc(Cl)cc2)[nH]1)N[C@@H]1C[C@@H]2OCC[C@@H]21	79µM*	-19%	i	?
O=C(c1cccs1)N1CCC2(CC1)SCC(=O)N2c1ccc(Cl)cc1	-22%	-3%	i	-26%
C=CCCOC(=O)N1CCC(=O)N(CC=C)C[C@H]2COc3cc(OC)ccc3[C@H]21	?	/	/	-28%
Cn1cnc2cc(-c3ccc(N4CCOCC4)cc3)cc(C(=O)NCc3cccnc3)c21	1%[172 µM]	-1%[70.6 µM]	i	89µM*
Cc1ccc(C(=O)N2CCC3(CC2)C(=NC2CCCCC2)NC(=O)N3c2cc(F)cc(F)c2)cc1	-3%	/	/	32µM*
COc1ccc(CN2CCNc3cnc(Nc4cccnc4)cc3C2)cc1O	?	2%[70.6 µM]	i	?
c1cc(Cn2ccc3c(N4CCOCC4)nc(-c4ccc5cn[nH]c5c4)cc32)ccn1	40µM*	-21%[70.6 µM]	i	25µM*
COc1ncccc1-c1cnc2[nH]cc(CC(=O)NC3CC3)c2c1	?	-25%[70.6 µM]	i	25µM*
Cc1noc(C)c1-c1cc2cc(CN(C)C)oc2c(Nc2cccnc2)n1	71µM*	-1%[70.6 µM]	i	25µM*
COc1cccc(CNC(=O)c2ccc3c(c2)CC(=O)N3Cc2cccc(F)c2)c1OC	?	1%	?	?
FC(F)(F)c1ccc(CN2CC[C@H](c3nc4ccccc4[nH]3)C2)cc1	35µM*	?	i	28µM*
CCN1c2cc(C(=O)Nc3cc(F)cc(F)c3)ccc2C(=O)N2CCCCC21 (stereo unspecified)	35µM*	-12%	i	28µM*
CCN1c2cc(C(=O)Nc3ccc(C(N)=O)cc3)ccc2C(=O)N2CCCCC21 (stereo unspecified)	?	19%	i	32µM*
Cc1ccc(C)c(C(=O)N2CCN(c3cc(-c4ccc(Cl)cc4)[nH]n3)CC2)c1	25µM*	14µM*	i	?
Cc1cccc(-c2ccccc2C=O)c1	-10%[230 µM]	/	/	3%[174 µM]

Screens as filed in PubChem BioAssay.
